Molecules are shown by their SMILES. Hit rate of the full screen: of about 16,000 compounds, about 4,000 (25%) were called active. Another 26% or so got no clear call; they are omitted. A selection follows. A number with no mark means an inactive call. The call rests on the fitted dose curve; in most records, active means well fitted curve in the direction sought with a large enough effect; inconclusive means small, poorly fitted or top-dose-only effect, or effect the other way; inactive means no such curve, though single readings can be large or run the other way.
On the % scale 0 is the no-effect control and ±100 the full control effect.

Cytochrome P450 2C9 (Homo sapiens), sequence (P11712 whole entry, looked up): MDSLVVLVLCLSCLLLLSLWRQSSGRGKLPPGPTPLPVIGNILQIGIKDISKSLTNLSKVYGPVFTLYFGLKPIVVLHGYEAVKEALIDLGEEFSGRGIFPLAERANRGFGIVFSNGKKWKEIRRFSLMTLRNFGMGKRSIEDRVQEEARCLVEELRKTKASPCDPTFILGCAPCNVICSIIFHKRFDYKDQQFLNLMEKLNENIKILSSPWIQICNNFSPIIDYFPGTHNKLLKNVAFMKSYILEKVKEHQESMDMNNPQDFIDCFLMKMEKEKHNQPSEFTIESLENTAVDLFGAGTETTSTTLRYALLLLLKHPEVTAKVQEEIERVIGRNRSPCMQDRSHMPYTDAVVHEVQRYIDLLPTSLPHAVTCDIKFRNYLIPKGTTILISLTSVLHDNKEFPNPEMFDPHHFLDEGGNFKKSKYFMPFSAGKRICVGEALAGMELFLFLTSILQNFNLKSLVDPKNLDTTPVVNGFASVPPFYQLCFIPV

This assay concerns the target Cytochrome P450 2C9 (Homo sapiens) (UniProt P11712). Description: Cytochrome panel assay with activity outcomes. To be noted: recombinant CYP, pro-luciferin dealkylation, luminescence, p450-cyp2c9; series mostly up to 57.1 µM; activity, negative = inhibition: at the top concentration.
For the compound `CC(C)[N+](C)(CCC(C(N)=O)(c1ccccc1)c1ccccc1)C(C)C`, the activity, negative = inhibition is -15% [at 25.6 µM]. As for `CC(C)(C)CC(=O)NC(=S)Nc1ccccc1C(F)(F)F`, the AC50 (commonly the concentration at which the activity in the assay is half-maximal) was 2.51 µM (active).

With `O=C(Nc1ccc(C(F)(F)F)cc1)c1cccn(Cc2ccc3c(c2)OC(F)(F)O3)c1=O`, the AC50 is 8.91 µM (active).

On to `COc1ccc2c(c1O)-c1cccc3c1[C@H](C2)N(C)CC3`, for which the “activity, negative = inhibition” value was -7.79%. As to `CN(C)c1ccc(NC(=O)CN2C(=O)CN=C(c3ccccc3)c3ccccc32)cc1`, the “activity, negative = inhibition” value is -4.06%. Still for that read-out and setting: next, `C[C@H](N)c1cccc(Cl)c1Cl`: -4.33%. In the case of `CC(=O)O[C@@H]1CN2CCC1CC2`, the “activity, negative = inhibition” value is 23.8%.

For the compound `Cc1sc2c(c1C)C(c1ccc(C(C)(C)C)cc1)=NCC(=O)N2CC(=O)Nc1nccs1`, the concentration at half-maximal activity (AC50) is 12.6 µM (active). As to `COC[C@H]1OC(=O)c2coc3c2[C@@]1(C)C1=C(C3=O)[C@H]2CCC(=O)[C@@]2(C)C[C@H]1OC(C)=O`, the “activity, negative = inhibition” value is 7.54%.

In the case of `O=C(Oc1ccc([N+](=O)[O-])cc1)N1CCC(N2CCCCC2)CC1`, the “activity, negative = inhibition” value was 10.1%. With `C[C@@]12CC[C@H]3[C@@H](CCC4=CC(=O)CC[C@]43C)[C@H]1CC[C@H]2C(=O)CO`, the “activity, negative = inhibition” value was -24.9% [at 25.6 µM].

For the compound `C[C@@H](Cc1ccccc1)NCCC(c1ccccc1)c1ccccc1`, the “activity, negative = inhibition” value was -14.2% [at 25.6 µM]. `C(=NC12CN3CN(CN(C3)C1)C2)c1cccs1`: the “activity, negative = inhibition” value was -20.8%.

Regarding `C[C@H]1CC[C@@]2(NC1)O[C@@H]1C[C@@H]3[C@@H]4CC=C5C[C@@H](O)CC[C@]5(C)[C@@H]4CC[C@]3(C)[C@H]1[C@@H]2C`, the activity, negative = inhibition was -1.5% [at 11.4 µM].

In the case of `O=C(O)/C=C\c1ccc[c]([Sb](=[O])([OH])[OH])c1`, the activity, negative = inhibition was 12.8% [at 11.4 µM]. For `COc1ccc(C(=O)O[C@H]2CC[C@@]3(C)[C@H]4CC[C@H]5[C@]3(C[C@]3(O)[C@H]6CN7C[C@H](C)CC[C@H]7[C@](C)(O)[C@]6(O)[C@H](O)C[C@]53O)O[C@]24O)cc1OC`, the activity, negative = inhibition is -11.3% [at 11.4 µM]. Consider `C=C(CC1(CNP(=O)(c2ccccc2)c2ccccc2)CC1)c1ccccc1`, for which the AC50 is 10 µM (active). As for `S=C(S)N1CCCC1`, the AC50 was 20 µM (active).

As for `NS(=O)(=O)c1ccc(-c2ccc([As](=O)(O)O)cc2)cc1`, the “activity, negative = inhibition” value was 14.8% [at 11.4 µM].

As to `O=C(Nc1cccc(F)c1)N1CC2(CCN(C(=O)Oc3ccccc3)CC2)C1`, the “activity, negative = inhibition” value was -10.4%. Regarding `CCn1cc(C(=O)O)c(=O)c2cc3c(cc21)OCO3`, the “activity, negative = inhibition” value is 7.22%. Regarding `Nc1nc(N)c(Cn2ccnc2)c(=O)[nH]1`, the activity, negative = inhibition was -12.8% [at 11.4 µM]. With `O=C(Oc1ccccc1)N1CCC2(CCCN(Cc3nccs3)C2)CC1`, the “activity, negative = inhibition” value is -16.6%. In the case of `CC(=O)Nc1ccccc1C(=O)OCc1ccc(C(=O)c2ccccc2)cc1`, the AC50 is 3.55 µM (active). As to `O[C@@H](c1cc(-c2ccccc2)nc2c1ccc1ccccc12)[C@@H]1CCCCN1`, the activity, negative = inhibition is -8.99% [at 11.4 µM]. Consider `CC(C)c1nccn1Cc1ccc(Cl)cc1Cl`, for which the “activity, negative = inhibition” value was -23.6% [at 11.4 µM]. Turning to `C/C=C1\C[N@@+]2(C)CC[C@@]34C(=C(C=O)[C@H]1C[C@H]32)Nc1ccccc14`, the activity, negative = inhibition is -12% [at 25.6 µM]. Turning to `O=P(Nc1ccccc1)(Nc1ccccc1)Oc1cccc(Cl)c1`, the AC50 was 12.6 µM (active). As for `C[N+]1([O-])[C@H]2CC[C@H]1CC(OC(=O)[C@@H](CO)c1ccccc1)C2` (stereo partly specified), the activity, negative = inhibition was 3.51% [at 11.4 µM]. For `C[C@H]1CC[C@]2(OC1)O[C@@H]1C[C@@H]3[C@@H]4CC[C@H]5C[C@@H](O)CC[C@]5(C)[C@@H]4CC(=O)[C@@]3(C)[C@H]1[C@@H]2C`, the “activity, negative = inhibition” value was 13.6% [at 25.6 µM]. For the compound `CC[N+](C)(C)c1cccc(O)c1`, the “activity, negative = inhibition” value was 6.93%. `CCN1CCC2(CC1)NC(CO)(CO)CO2`: the “activity, negative = inhibition” value is 0.863%. `O=C1CS[C@@H](c2ccccc2Cl)c2cc(Cl)ccc2N1`: the concentration at half-maximal activity (AC50) is 15.8 µM (active). For `O=C1OC(=O)[C@@H]2[C@@H]1[C@@H]1CC[C@H]2O1`, the “activity, negative = inhibition” value was -6.96%.

As to `CC(=O)[C@@H]1CC[C@@H]2[C@@H]3CC=C4C[C@H](OS(=O)(=O)O)CC[C@@]4(C)[C@H]3CC[C@]21C`, the “activity, negative = inhibition” value is -6.99%. `CCn1cnc2c(Nc3cccc(Cl)c3)nc(N[C@@H]3CCCC[C@H]3N)nc21`: the “activity, negative = inhibition” value was -29.6%.

With `CCCN[C@@H]1CCc2c(OC)cccc2[C@@H]1C`, the “activity, negative = inhibition” value was -3.13%. Turning to `[N-]=[N+]=NCC(=O)c1c[nH]c(=O)[nH]c1=O`, the activity, negative = inhibition is -6.58% [at 11.4 µM].

For `N[C@@H](CSC1c2ccccc2-c2ccccc21)C(=O)O`, the activity, negative = inhibition was -21.1% [at 11.4 µM]. On to `CCN1CCN(Cc2cc(OC)c(OC)cc2[N+](=O)[O-])CC1`, for which the activity, negative = inhibition result was “inactive”. Regarding `C=C(C)CN1CC[C@@]23c4c5ccc(O)c4O[C@H]2c2[nH]c4ccccc4c2C[C@]3(O)[C@@H]1C5`, the activity, negative = inhibition entry was “inactive”. Consider `O=C(Nc1ccccc1)N1CC[C@@]2(CCCN(C(=O)Oc3ccccc3)C2)C1`, for which the “activity, negative = inhibition” value is -20.1%. Turning to `O=c1[nH]c2ccccc2n1C1CCN(CCCC(c2ccc(F)cc2)c2ccc(F)cc2)CC1`, the activity, negative = inhibition result was “inactive”. Consider `NNC(=O)c1ccc(O)cc1`, for which the “activity, negative = inhibition” value was 10.6%.

Consider `C=C[C@@H]1CN2CC[C@H]1C[C@H]2[C@H](O)c1ccnc2ccccc12`, for which the “activity, negative = inhibition” value is -2.06% [at 11.4 µM]. For the compound `COc1cc([C@@H](O)CN)ccc1O`, the “activity, negative = inhibition” value was -10.9%. On to `Oc1ccc2c3c1O[C@H]1c4[nH]c5ccccc5c4C[C@]4(O)[C@H](C2)N(CC2CC2)CC[C@@]314`, for which the AC50 is 25.1 µM (active).

With `C[C@H]1C(=O)O[C@@H]2CCN3CC=C(COC(=O)[C@@](C)(O)[C@@]1(C)O)[C@H]23`, the “activity, negative = inhibition” value is 24.7% [at 25.6 µM]. `Oc1ccc2c3c1O[C@H]1c4c(c5ccccc5n4Cc4ccccc4)C[C@]4(O)[C@H](C2)N(CC2CC2)CC[C@@]314`: the “activity, negative = inhibition” value is -20.5%. Still for that read-out and setting: next, `CC[C@]1([C@H]2O[C@@H]([C@@H]3O[C@](O)(CO)[C@@H](C)C[C@H]3C)C[C@H]2C)CC[C@@H]([C@]2(C)CC[C@@]3(C[C@@H](O)[C@@H](C)[C@@H]([C@H](C)[C@H](OC)[C@H](C)C(=O)O)O3)O2)O1`: 2.5% [at 25.6 µM].

In the case of `COc1cc2c(cc1O)[C@H]1Cc3ccc(OC)c(O)c3CN1CC2`, the activity, negative = inhibition was -28.6% [at 25.6 µM].

These data come from PubChem BioAssay AID1851 (National Center for Advancing Translational Sciences (NCATS), 2009).
